Inconclusive results are not listed. Entries that show only a call come without a potency. Activity calls are given as the source filed them. The call rests on the fitted dose curve; in most records, active means well fitted cell-killing curve with a large enough effect in the repeat runs; inconclusive means weak or mixed curves, or effect the other way; inactive means flat fitted curve, though single readings scatter.
Test: qHTS assay to identify small molecule that activate the aryl hydrocarbon receptor (AhR) signaling pathway - cell viability counter screen (AID 743086);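 further: HepG2 liver cells carrying the AhR DRE luciferase reporter; nearly all actives have a fitted effect of over 45% in size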
Conditions: HepG2-AhR-luc viability, CellTiter-Fluor, 24 h; series mostly up to 70.3 µM
Procedure, shortened: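 HepG2-AhR-luc (HG2L7.5c1) cells, 4000/well, were preincubated 5 h at 37C, exposed to compound in qHTS format for 24 hr at 37C, then given CellTiter-Fluor for 30 min; viability was read as fluorescence in the reporter wells.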

Structure (SMILES)	Potency
COC(Cc1ccccc1)OC	inactive
O=C(O)/C=C/c1cnc[nH]1	inactive
CCN1CCC[C@H]1CNC(=O)c1c(OC)ccc(Br)c1OC	inactive
N[C@H]1C(O)O[C@H](CO)[C@H](O)[C@@H]1O (stereo partly drawn)	inactive
CC(C)(C)c1cc(CCC(=O)OCC(COC(=O)CCc2cc(C(C)(C)C)c(O)c(C(C)(C)C)c2)(COC(=O)CCc2cc(C(C)(C)C)c(O)c(C(C)(C)C)c2)COC(=O)CCc2cc(C(C)(C)C)c(O)c(C(C)(C)C)c2)cc(C(C)(C)C)c1O	inactive
CCOC(=O)CC(=O)c1cc(F)c(Cl)nc1Cl	inactive
CCN(CC)C(C)=O	inactive
C=CCCCCCC	inactive
COC(=O)C(C)=O	inactive
Oc1ccc(Sc2ccc(O)cc2)cc1	inactive
C=C(C)C(=O)OCCOc1ccccc1	inactive
Cc1cccc(OCCOc2cccc(C)c2)c1	inactive
CC(C)NCC(O)COc1ccc(CC(N)=O)cc1 (stereo not drawn)	inactive
